Screening data: PubChem BioAssay, Sanford-Burnham Center for Chemical Genomics
A3G deaminase: APOBEC3G (human) deaminase inhibition. AID 493012. recombinant A3G, ssDNA deamination FAM/TAMRA fluorescence. inhibition, % at 20 µM. Q9HC16. 330,000 compounds, 0.28% hits;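 active = inhibition of at least 40% at 20 µM, with no more than 30% in the related APOBEC3A deaminase screen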
Target sequence (Q9HC16 whole entry, looked up): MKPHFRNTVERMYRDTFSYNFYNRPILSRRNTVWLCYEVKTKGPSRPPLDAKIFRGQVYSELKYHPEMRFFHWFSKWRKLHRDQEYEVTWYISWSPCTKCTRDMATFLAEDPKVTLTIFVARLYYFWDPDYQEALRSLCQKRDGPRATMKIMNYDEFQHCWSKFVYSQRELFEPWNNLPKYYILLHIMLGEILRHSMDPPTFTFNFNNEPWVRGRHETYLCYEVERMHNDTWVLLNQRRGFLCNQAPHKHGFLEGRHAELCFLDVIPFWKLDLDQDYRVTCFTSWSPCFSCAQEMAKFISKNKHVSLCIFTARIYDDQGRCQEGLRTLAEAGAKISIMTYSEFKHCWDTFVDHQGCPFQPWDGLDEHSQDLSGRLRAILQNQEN
APOBEC3A inh: inhibitors of human APOBEC3A DNA deaminase | P31941 | recombinant A3A, FAM/TAMRA ssDNA deamination fluorescence | inhibition, % at 20 µM | 330,000 compounds, 0.41% hits;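 active = at least 40% inhibition at 20 µM here, with at most 30% in a related deaminase screen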
Target sequence (P31941 whole entry, looked up): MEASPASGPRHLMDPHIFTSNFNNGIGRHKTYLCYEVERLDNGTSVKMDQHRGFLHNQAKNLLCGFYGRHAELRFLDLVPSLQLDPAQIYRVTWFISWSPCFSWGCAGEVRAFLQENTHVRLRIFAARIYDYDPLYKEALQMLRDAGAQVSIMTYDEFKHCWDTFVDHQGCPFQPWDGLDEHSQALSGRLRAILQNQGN
PfG6PD inh: PfG6PD (Plasmodium falciparum) enzyme inhibition; PfGluPho enzyme, NADPH resazurin-diaphorase fluorescence; inhibition, % at 20 µM; 350,000 compounds, 0.78% hits; AID 504690;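 active = inhibition reaching at least a set limit at 20 µM in the primary screen, cut at about 59% in these data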
TAG inh: triacylglycerol accumulation inhibition | 230,000 compounds, 0.66% hits | H9c2 cells, Nile Red lipid (TAG) fluorescence; cells loaded with 200 µM oleic acid | inhibition, % at 12.5 µM;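 active = pattern-corrected inhibition of lipid staining of at least 50% with the nuclear-stain viability signal not falling by more than 50%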
NadD block: blocks S. aureus nicotinate mononucleotide adenylyltransferase. purified NadD enzyme, colorimetric absorbance read-out. inhibition, % at 20 µM. 360,000 compounds, 0.78% hits. AID 602399; in the data active = inhibition above about 26%
Cardio protect: protects H9c2 cardiomyocytes from peroxide injury; H2O2 injury protection, ATPLite, 2 h; 360,000 compounds, 0.63% hits; AID 588492; protection from H2O2 cell death, % at 20 µM;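 active = compounds giving at least 50% protection of heart cells from peroxide-induced death in the single-dose screen, raw or plate-pattern-corrected value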
Each line names hits and unclear results; the compound was inactive in the other large screens. Hits are enriched below; roughly 2.9% of the tested compounds scored in any of these assays.

O=C(CN(c1cccc(Br)c1)S(=O)(=O)c1ccccc1)N/N=C/c1cc([N+](=O)[O-])ccc1O	NadD block 47
O=C(CSc1ccccn1)NC1CCCC1	none (no result: PfG6PD inh, TAG inh, NadD block, Cardio protect)
Cc1cc(C)cc(OCC(=O)Nc2cccc(-c3nnc(-c4ccco4)o3)c2)c1	Cardio protect 54.5 (no result: TAG inh)
C[C@H](NC(=O)c1[nH]cnc1C(=O)N[C@H](C)c1ccccc1)c1ccccc1	none
CCOC(=O)c1[nH]c2c(c1C)C(=O)CC(c1ccco1)C2 (stereo not drawn)	none
COc1cc(-c2nnc3sc(-c4ccco4)nn23)cc(OC)c1OC	none (no result: TAG inh)
COc1ccccc1C(=O)N=Nc1c(O)[nH]c2ccc([N+](=O)[O-])cc12	NadD block 31.6 (no result: A3G deaminase, APOBEC3A inh, TAG inh)
CCOC(=O)c1csc(NC(=O)CN2CCCCC2)n1	none (no result: TAG inh)
CC(OC(=O)CCc1nc2ccccc2c(=O)[nH]1)C(=O)Nc1ccc2c(c1)OCO2 (stereo not drawn)	Cardio protect 50.4
CC(C)N1CCN(CCCc2ccccc2)CC1CCO (stereo not drawn)	none (no result: TAG inh)
CN(C)c1ccc(C(C(=O)NC2CCCC2)N(C(=O)c2csnn2)C2CC2)cc1 (stereo not drawn)	none (no result: TAG inh)
COc1cc(C(=O)Nc2ccc(NC(=O)c3ccco3)nc2)cc(OC)c1OC	Cardio protect 52.3
c1ccc2c(c1)ncn2Cc1nnc2sc(-c3ccncc3)nn12	none
C=CCn1c(CNc2ccc(C)cc2)nnc1SCC(=O)N/N=C/c1ccc(O)cc1O	Cardio protect 68
NS(=O)(=O)c1ccc(CCNC(=O)CN2C(=O)COc3ccc(S(=O)(=O)N4CCCC4)cc32)cc1	none (no result: TAG inh)
C=CCOc1ccccc1CN1CCC(Oc2cc(C(=O)NC3CC3)ccc2OC)CC1	none (no result: TAG inh)
Cc1ccc(S(=O)(=O)c2c(N)n(Cc3ccco3)c3nc4ccccc4nc23)cc1C	NadD block 47 (no result: TAG inh)
Cc1ccc(Nc2nc(N3CCOCC3)nc(N3CCOCC3)n2)cc1	none (no result: TAG inh)
O=C(Nc1ccc2c(c1)OCO2)c1csc([C@@H]2O[C@H](CO)[C@H](O)[C@H](O)[C@H]2O)n1	none (no result: A3G deaminase, APOBEC3A inh, PfG6PD inh)
Nc1ccccc1S(=O)(=O)NCCCCc1ccccc1	none (no result: TAG inh)
Cc1ccccc1N=Nc1ccc(O)c2ncccc12	TAG inh 85.9, NadD block 32.7 (no result: A3G deaminase, APOBEC3A inh)
O=C1c2ccccc2NC(c2ccc(Cl)cc2Cl)N1O (stereo not drawn)	Cardio protect 60.6
O=S(=O)(Nc1nc2ccccc2nc1Nc1ccc(N2CCOCC2)cc1)c1cc(Cl)ccc1Cl	none (no result: TAG inh)
COC(=O)c1sccc1NC(=O)COc1ccc(F)cc1Cl	none
CCOC(=O)C1=c2/c(=C/c3ccncc3)c(N)c(C(=O)OC)n2C(=O)C(c2ccncc2)S1 (stereo not drawn)	Cardio protect 55.3
O=C(CCc1nc2ccccc2c(=O)[nH]1)NNC(=O)COc1cccc(F)c1	Cardio protect 96
COc1cccc(-c2nnc(SCC(=O)N(C(C)C)C(C)C)o2)c1	none (no result: TAG inh)
COc1cc(OC)c2cc(C(=O)N/N=C/c3ccccc3O)[nH]c2c1	Cardio protect 57 (no result: TAG inh)
Cc1csc2nc(COC(=O)c3ccc(Cl)c([N+](=O)[O-])c3)cc(=O)n12	Cardio protect 81.5
COc1cc(C(=O)Nc2cccc(-c3nnc(-c4ccco4)o3)c2)ccc1OC(C)=O	Cardio protect 79.2
COc1ccc(CN2C(=O)c3ccccc3C2c2nnnn2-c2ccc3c(c2)OCCO3)cc1 (stereo not drawn)	none (no result: A3G deaminase, APOBEC3A inh, PfG6PD inh, TAG inh, Cardio protect)
O=S1(=O)CCC(N=Cc2cc(Br)ccc2O)C1 (stereo not drawn)	Cardio protect 70
C=CCn1c(CNc2ccccc2)nnc1SCC(=O)N/N=C/c1ccc(O)cc1O	Cardio protect 85
COc1ccc(N(C(=O)c2ccncc2)S(=O)(=O)c2cccc([N+](=O)[O-])c2)cc1	none
CC(C)C[C@H]1CNC(=S)N1C[C@H]1CCCN1C[C@H](Cc1ccc(O)cc1)N1C[C@H](Cc2ccc(O)cc2)N(CCc2ccccc2)C1=S	none (no result: A3G deaminase, APOBEC3A inh, PfG6PD inh, TAG inh)
N#CCSc1nc2cc(C(=O)N3CCC(C(N)=O)CC3)ccc2c2nc3ccccc3n12	Cardio protect 51.8 (no result: TAG inh)
O=C(CCCN1C(=O)c2cccc3cccc(c23)C1=O)N1CCN(c2ccccc2O)CC1	Cardio protect 66.8 (no result: TAG inh)
C[C@@H]1CN([C@@H](C)CO)C(=O)c2c(c3ccccc3n2C)-c2ccccc2CO[C@H]1CN(C)C(=O)[C@H](C)c1ccccc1	none (no result: A3G deaminase, APOBEC3A inh)
COc1cccc(/C=N/NC(=O)c2cc(-c3ccccn3)nc3ccccc23)c1O	NadD block 47.5, Cardio protect 57.6
Oc1ccc(-c2n[nH]c(=S)n2Cc2ccco2)cc1	A3G deaminase 49 (no result: TAG inh)
Cc1ccc(NC(=S)N(CCN(C)C)C(C)c2ccco2)c(C)c1 (stereo not drawn)	none
COc1ccc(C(=O)COC(=O)Cc2n[nH]c(=O)c3ccccc23)c(OC)c1	Cardio protect 62.4
Cc1ccc(S(=O)(=O)NCC(=O)N(c2ccccc2)C(C(=O)NCc2ccccc2)c2ccco2)cc1 (stereo not drawn)	Cardio protect 58.1 (no result: TAG inh)
Cc1cccc[n+]1C1C(c2ccccc2)C(C#N)=C(C(=C=[N-])C#N)NC1(O)C1CC1 (stereo not drawn)	NadD block 34 (no result: TAG inh)
Cc1ccc(F)c(S(=O)(=O)NC(=O)C2(C)CCN2C(=O)CCC2CCCC2)c1 (stereo not drawn)	none (no result: A3G deaminase, APOBEC3A inh, PfG6PD inh)
Cc1ccc(NC(=O)CCc2ccccc2)cc1S(=O)(=O)N1CCOCC1	none
Cc1ccc(C)c(NC(=O)CCC(=O)N/N=C/c2cc([N+](=O)[O-])ccc2O)c1	Cardio protect 64
O=c1c2cccc3c2c(nn1CN1CCOCC1)-c1ccccc1-3	Cardio protect 75.4
CC(C)(C)C(=O)Nc1ccc(C(=O)N/N=C/c2ccccc2OC(=O)c2ccccc2)cc1	Cardio protect 52 (no result: TAG inh)
COCCN(Cc1nc(C(c2ccccc2)c2ccccc2)no1)C(C)C	none
Nc1ccc(Br)c2cccnc12	PfG6PD inh 63
Oc1ccc(/C=N/N=C/c2ccc(O)c(O)c2)cc1O	Cardio protect 51.9
S=c1[nH]nc(-c2ccc(Br)cc2)n1-c1ccc(Br)cc1	none (no result: TAG inh)
O=C(Nc1ncccc1O)c1c(O)c2ccccc2[nH]c1=O	none
COc1ccc(-c2cn3c(C)c(C(=O)Nc4cccc(C)n4)sc3n2)cc1	PfG6PD inh 62.2 (no result: TAG inh)
COc1cc(C(=O)N/N=C/c2ccc(OC(=O)c3ccccc3)c(OC)c2)ccc1O	Cardio protect 52
CCN(CC)CCn1c2ccccc2c2nc3ccccc3nc21	none (no result: TAG inh)
c1ccc(CN2CCN(CCCNc3ccc4nnc(-c5ccccc5)n4n3)CC2)cc1	Cardio protect 79.0
COCCn1c(SCC(=O)N2CCc3ccccc32)nc2c(c1=O)SC(C)C2 (stereo not drawn)	none
N=C1/C(=C\c2ccc(-c3cccc(Cl)c3)o2)C(=O)N=C2SC=C(c3ccccc3)N12	NadD block 75 (no result: TAG inh)
O=C(O)CCC(=O)Nc1cccc(-c2nnc(-c3ccccc3)o2)c1	none (no result: TAG inh)
Cc1nc(SCC(=O)NCc2ccco2)c2c(=O)n(C)c(=O)n(CC(C)C)c2n1	none (no result: PfG6PD inh)
CCOC(=O)c1cc2c(=O)n3cccc(C)c3nc2n(CCCOC)c1=NC(=O)c1cccnc1	Cardio protect 101
O=C(O)C1CCN(C(=O)CSc2nc3ccccc3c(=O)n2-c2ccc(Cl)cc2)CC1	none (no result: TAG inh)
